Among the data in PubChem BioAssay (EPA / NIEHS) are AC50 and outcome values, retold here.

One may read the AC50 as the concentration giving half of the maximal activity seen.

Active and inactive are the calls of the source. The calls were made as follows: active = hit-call score of the fitted dose curve at least 0.9, where 1 is the maximum; inactive = score below 0.9.

Sequence of Bile acid receptor (Homo sapiens) (Q96RI1 whole entry, looked up): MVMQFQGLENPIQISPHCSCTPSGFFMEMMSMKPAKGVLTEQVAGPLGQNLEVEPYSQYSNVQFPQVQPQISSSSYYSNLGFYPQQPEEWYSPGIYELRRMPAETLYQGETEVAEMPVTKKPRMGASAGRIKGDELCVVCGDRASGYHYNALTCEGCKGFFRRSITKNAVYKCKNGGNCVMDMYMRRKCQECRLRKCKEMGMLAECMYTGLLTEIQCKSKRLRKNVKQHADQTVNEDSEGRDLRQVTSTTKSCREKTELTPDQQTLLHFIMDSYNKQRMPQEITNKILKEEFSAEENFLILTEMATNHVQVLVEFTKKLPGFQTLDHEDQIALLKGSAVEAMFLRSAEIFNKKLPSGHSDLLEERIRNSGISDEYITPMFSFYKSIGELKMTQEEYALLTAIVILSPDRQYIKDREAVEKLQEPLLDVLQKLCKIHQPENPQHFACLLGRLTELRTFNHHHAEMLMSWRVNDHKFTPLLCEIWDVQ

This test deals with Bile acid receptor (Homo sapiens) (UniProt Q96RI1). The test is described as follows: ATG_IR1_CIS: Attagene CIS-FACTORIAL HepG2 Assay for human Nuclear Receptor Subfamily 1 Group H Member 4 (NR1H4), IR1 submotif (AID 2282946). As to conditions: IR1 reporter transcription, actives raise or lower the signal. The procedure:
ATG_CIS is a cell-based, multiplexed-readout assay that uses HepG2, a human liver cell line, with measurements taken at 24 hours after chemical dosing in a 24-well plate.ATG_IR1_CIS is one of 52 assay component(s) measured or calculated from the ATG_CIS assay. It is designed to make measurements of mRNA induction, a form of inducible reporter, as detected with fluorescence intensity signals by Reverse transcription polymerase chain reaction (RT-PCR) and Capillary electrophoresis technology.Data from the assay component ATG_IR1_CIS was analyzed into 1 assay endpoint. This assay endpoint, ATG_IR1_CIS, was analyzed with bidirectional fitting relative to DMSO as the negative control and baseline of activity. Using a type of inducible reporter, measures of mRNA for gain or loss-of-signal activity can be used to understand the reporter gene at the transcription factor-level as they relate to the gene NR1H4. Furthermore, this assay endpoint can be referred to as a primary readout, because this assay has produced multiple assay endpoints where this one serves a reporter gene function. To generalize the intended target to other relatable targets, this assay endpoint is annotated to the nuclear receptor intended target family, where the subfamily is non-steroidal.
Human liver HepG2 cells are transiently transfected with multiple reporter transcription units (MRTUs) in 6-well plates using FuGene 6 reagent (Roche; 3 ml FuGene/1 mg DNA). The MRTU constructs are regulated by a cis-regulating element (promoter). […] A major difference between the CIS and TRANS system is that in CIS activities of endogenous TFs are measured, whereas the TRANS assay evaluates changes in activities of exogenous, chimeric NR-Gal4 proteins. […] At the end of 24 hour incubation, total RNA was isolated using TriZol reagent (Invitrogen). The isolated RNA is then reverse-transcribed using oligo(dT) primer and Mo-MLV reverse transcriptase (Invitrogen) with DNAse I (Ambion) treatment for 30 min. The one-tenth of the produced cDNA was amplified by PCR using Taq DNA polymerase (Invitrogen) and two reporter sequence-specific primers. The PCR products were fluorescently labeled by primer extension with 6-arboxyfluorescein (6-FAM) 5'-labeled reporter sequence-specific primer (2 min at 95 C, 20 s at 68 C and 10 min at 72 C) and these products were digested with 5U of HpaI (New England Biolabs) for 2h at 37 C. The fragments were purified using Qiaquick PCR columns (Qiagen), analyzed on an ABI 3130xL genetic analyzer (Applied Biosystems) with peak positions identified by using a set of X-rhodamine (ROX)-labeled MapMarker1000 molecular weight standards (BioVentures). The raw capillary electrophoresis data was processed using Attagraph software (Attagene).
On to `CC1(C)CC(O)CC(C)(C)N1[O]`, for which the AC50 is 27.7 µM (active).
On to `CCOC(=O)OC(=O)OCC`, for which the compound was classed as inactive.
Still for that read-out and setting: the value for `O=C(O)c1ccc2c(c1)C(=O)OC2=O` was “inactive”.
As to `CCC(C)N` (stereo not given), the result was inactive.
The same measure, in the same setting: the value for `CCNc1nc(NC(C)(C)C)nc(OC)n1` was “inactive”; that for `Nc1ccc(C(=O)O)cc1` was “inactive”; that for `CCCCCCCCCCCCCc1ccccc1` was “inactive”.
Same read-out and setting: then `C=C[Si](OCCOC)(OCCOC)OCCOC`, with “inactive”; and `Cc1c(O)cccc1O`, with “inactive”.
In the case of `CCC[Si](OC)(OC)OC`, the outcome was inactive.
On the same count and under the same terms, the value for `CCCCCCCCCCCCC` was “inactive”.
The same measure, in the same setting: the value for `CC(CCC(=O)O)(c1ccc(O)cc1)c1ccc(O)cc1` was “inactive”; that for `CCc1cccc(C)c1N(C(=O)CS(=O)(=O)O)C(C)COC` (stereo not given) was “inactive”.
The same measure, in the same setting: then `CC(C)C(=O)OCCc1ccccc1`, with “inactive”; and `CCOC(=O)c1ccccc1C`, with “inactive”; and `CCOB(OCC)OCC`, with “inactive”.
With `Nc1ccc(C(=O)OCCCOC(=O)c2ccc(N)cc2)cc1`, the compound was called inactive.
With `N=C1C=CC(=C(c2ccc(N)cc2)c2ccc(N)cc2)C=C1`, the compound was called inactive.
On the same count and under the same terms, then `CC(C)[N+](C)(CCOC(=O)C1c2ccccc2Oc2ccccc21)C(C)C`, with “inactive”.
`CC(c1cc(C(C)(C)C)cc(C(C)(C)C)c1O)c1cc(C(C)(C)C)cc(C(C)(C)C)c1O`: the AC50 is 1.87 µM (active).
Regarding `CN(C)Cc1cc(CN(C)C)c(O)c(CN(C)C)c1`, the compound was called inactive.
On the same count and under the same terms, then `CCCCc1ccc(Cl)cc1`, with “inactive”.
On the same count and under the same terms, then `Cc1noc(NS(=O)(=O)c2ccc(N)cc2)c1C`, with “inactive”.
Turning to `O=C(O)c1cc(O)c2ccccc2c1O`, the AC50 was 33.4 µM (active).
As to `Nc1ncnc2nc[nH]c12`, the call was inactive.
Still for that read-out and setting: then `O=c1c(O)c(-c2ccc(O)cc2O)oc2cc(O)cc(O)c12`, with “inactive”; and `Cc1c[nH]c(=O)[nH]c1=O`, with “inactive”; and `CC(=O)c1ccc(S(=O)(=O)NC(=O)NC2CCCCC2)cc1`, with “inactive”.
As to `c1ccc2sc(SSN3CCOCC3)nc2c1`, the AC50 was 105 µM (active).
Turning to `CCCCCCCCCCCCCC(=O)OC(C)C`, the result was inactive.
The same measure, in the same setting: the value for `CN1CCN(C)CC1` was “inactive”; that for `CC1=CP(=O)(c2ccccc2)CC1` (stereo not given) was “inactive”; that for `C1CCSC1` was “inactive”.
Still for that read-out and setting: then `CCc1occc(=O)c1O`, with “inactive”; and `C=C(C)C1CC=C(C)C(OC(C)=O)C1` (stereo not given), with “inactive”; and `Cc1ccccc1CCO`, with “inactive”.
Same read-out and setting: then `CC(C)c1ccc2ncccc2c1`, with “inactive”; and `CC1(C)C(=O)N(CO)C(=O)N1CO`, with “inactive”.
In the case of `CC1(C)CCC[C@]2(C)[C@H]3CC(=O)O[C@]3(C)CC[C@@H]12`, the result was inactive.
Same read-out and setting: then `O=C(Cl)c1c(Cl)c(Cl)c(C(=O)Cl)c(Cl)c1Cl`, with “inactive”.
